Test results taken from the supplement of paper PMC9023506.
Where a name gives a salt, the structure may show the parent alone.

What follows are molecules tested on Danio rerio larvae (5 dpf) (assay: activity during period 15 (no stimuli), difference vs DMSO (percentage points (treated minus DMSO)); higher = more of the behaviour than the DMSO vehicle control). Conditions: 10 µM; exposure time: 3 h pre-incubation + 3 h imaging.
Protocol: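 5-dpf wild-type zebrafish larvae were imaged in 96-well plates. They were treated with 190 Tocris FDA-approved drugs at 10 µM (1 µl/ml DMSO) for 3 h before and 3 h during imaging at 28.5 °C, 48 larvae per drug. Automated image analysis gave % time moving and optomotor responses. Values are drug group mean minus DMSO vehicle mean (n=844), in percentage points, for 10 behaviours.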
In the case of `COc1cc(N)c(Cl)cc1C(=O)NC1CCN(CCCOc2ccc(F)cc2)CC1OC` (stereo not given) [Cisapride], the “activity during period 15” value is reported as -0.757. In the case of `O=C(O[C@@H]1C[C@@H]2C[C@H]3C[C@H](C1)N2CC3=O)c1c[nH]c2ccccc12` [Dolasetron mesylate], the “activity during period 15” value is reported as -1.51. For `O=C(O)C[C@H](O)C[C@H](O)/C=C/c1c(C2CC2)nc2ccccc2c1-c1ccc(F)cc1` [Pitavastatin calcium], the “activity during period 15” value was -4.44. `NS(=O)(=O)c1cc(C(=O)O)c(NCc2ccco2)cc1Cl` [Furosemide] was tested, and the “activity during period 15” value was 9.33. With `CC[C@H]1OC(=O)[C@H](C)[C@@H](O[C@H]2C[C@@](C)(OC)[C@@H](O)[C@H](C)O2)[C@H](C)[C@@H](O[C@@H]2O[C@H](C)C[C@H](N(C)C)[C@H]2O)[C@](C)(O)C[C@@H](C)CN(C)[C@H](C)[C@@H](O)[C@]1(C)O` [Azithromycin] the “activity during period 15” value was -17.4. In the case of `CC(=O)Oc1ccccc1C(=O)O` [Aspirin], the “activity during period 15” value is reported as -1.19. For `CCCCNc1cc(C(=O)O)cc(S(N)(=O)=O)c1Oc1ccccc1` [Bumetanide], the “activity during period 15” value was -2.8. In the case of `Nc1ncn([C@@H]2O[C@H](CO)[C@@H](O)[C@H]2O)c(=O)n1` [5-Azacytidine], the “activity during period 15” value is reported as 1.42. With `N#Cc1ccc2[nH]cc(CCCCN3CCN(c4ccc5oc(C(N)=O)cc5c4)CC3)c2c1` [Vilazodone hydrochloride] the “activity during period 15” value was -28.4. With `O=C1CCc2ccc(OCCCCN3CCN(c4cccc(Cl)c4Cl)CC3)cc2N1` [Aripiprazole] the “activity during period 15” value was 4.18. In the case of `CC(=O)Nc1ccc(O)cc1` [Acetaminophen], the “activity during period 15” value is reported as 8.08. `C[C@H]1O[C@H](O[C@H]2[C@H](O)[C@@H](O)[C@@H](O[C@H]3[C@H](O)[C@@H](O)C(O)O[C@@H]3CO)O[C@@H]2CO)[C@H](O)[C@@H](O)[C@@H]1N[C@H]1C=C(CO)[C@@H](O)[C@H](O)[C@H]1O` (stereo not given in full) [Acarbose] was tested, and the “activity during period 15” value was 1.42. For `Cc1cc2c(s1)Nc1ccccc1N=C2N1CCN(C)CC1` [Olanzapine], the “activity during period 15” value was 5.7. In the case of `CCCCC(=O)N(Cc1ccc(-c2ccccc2-c2nnn[nH]2)cc1)[C@H](C(=O)O)C(C)C` [Valsartan], the “activity during period 15” value is reported as 9.35. `Cn1nnc2c(C(N)=O)ncn2c1=O` [Temozolomide] was tested, and the “activity during period 15” value was 2.03. In the case of `Brc1c(NC2=NCCN2)ccc2nccnc12`, the “activity during period 15” value is reported as -19.4. `CN1CCN2c3ncccc3Cc3ccccc3C2C1` (stereo not given) [Mirtazapine] was tested, and the “activity during period 15” value was 4.7. For `C[C@H]1C[C@@H]2[C@H]([C@@H](O)C[C@@]3(C)[C@H]2CC[C@]3(O)C(=O)CO)[C@@]2(C)C=CC(=O)C=C12` [Methylprednisolone], the “activity during period 15” value was -4.72. `Cc1ccc(-c2cc(C(F)(F)F)nn2-c2ccc(S(N)(=O)=O)cc2)cc1` [Celecoxib] was tested, and the “activity during period 15” value was 3.28. With `CC(C)N(CCCCOCC(=O)NS(C)(=O)=O)c1cnc(-c2ccccc2)c(-c2ccccc2)n1` [Selexipag] the “activity during period 15” value was 6.35. `Cc1cccc(CN2CCN(C(c3ccccc3)c3ccc(Cl)cc3)CC2)c1` (stereo not given) [Meclizine dihydrochloride] was tested, and the “activity during period 15” value was 8.13. In the case of `Nc1nc2c(ncn2COCCO)c(=O)[nH]1` [Acyclovir], the “activity during period 15” value is reported as -4.38. `CC[C@H](C)C(=O)O[C@H]1C[C@@H](C)C=C2C=C[C@H](C)[C@H](CC[C@@H]3C[C@@H](O)CC(=O)O3)[C@H]21` [Lovastatin] was tested, and the “activity during period 15” value was -4.33. In the case of `COc1ccc([C@@H]2Sc3ccccc3N(CCN(C)C)C(=O)[C@@H]2OC(C)=O)cc1` [Diltiazem hydrochloride], the “activity during period 15” value is reported as -3.65. For `CC(=O)Oc1cc2c(s1)CCN(C(C(=O)C1CC1)c1ccccc1F)C2` (stereo not given) [Prasugrel], the “activity during period 15” value was 11.8. `CN[C@H]1CC[C@@H](c2ccc(Cl)c(Cl)c2)c2ccccc21` [Sertraline hydrochloride] was tested, and the “activity during period 15” value was -26. In the case of `C=CC(=O)N1CCC[C@@H](n2nc(-c3ccc(Oc4ccccc4)cc3)c3c(N)ncnc32)C1` [Ibrutinib], the “activity during period 15” value is reported as -4.55. `CC(CCc1ccc(O)cc1)NCCc1ccc(O)c(O)c1` (stereo not given) [Dobutamine hydrochloride] was tested, and the “activity during period 15” value was -8.99. `Nc1cc(N2CCCCC2)nc(N)[n+]1[O-]` [Minoxidil] was tested, and the “activity during period 15” value was 6.89. `COc1ccc(Cl)cc1C(=O)NCCc1ccc(S(=O)(=O)NC(=O)NC2CCCCC2)cc1` [Glibenclamide] was tested, and the “activity during period 15” value was -4.16. With `CC1=Nc2ccc(Cl)cc2S(=O)(=O)N1` [Diazoxide] the “activity during period 15” value was 2.35. With `CNC(=O)c1cc(Oc2ccc(NC(=O)Nc3ccc(Cl)c(C(F)(F)F)c3)cc2)ccn1` [Sorafenib] the “activity during period 15” value was 8.65. For `CC(c1cc2ccccc2s1)N(O)C(N)=O` (stereo not given) [Zileuton], the “activity during period 15” value was 3.35. With `CC(C)c1ccc2oc3nc(N)c(C(=O)O)cc3c(=O)c2c1` [Amlexanox] the “activity during period 15” value was 7.93. With `Nc1ncn([C@H]2C[C@H](O)[C@@H](CO)O2)c(=O)n1` [Decitabine] the “activity during period 15” value was 1.76. `NS(=O)(=O)Cc1noc2ccccc12` [Zonisamide] was tested, and the “activity during period 15” value was -7.11. `OCCN1C[C@H](O)[C@@H](O)[C@H](O)[C@H]1CO` [Miglitol] was tested, and the “activity during period 15” value was -4.45. With `CC(C)(C(=O)O)c1ccc(C(O)CCCN2CCC(C(O)(c3ccccc3)c3ccccc3)CC2)cc1` (stereo not given) [Fexofenadine hydrochloride] the “activity during period 15” value was 1.68. With `CCCCCCCCc1ccc(CCC(N)(CO)CO)cc1` the “activity during period 15” value was -23.3. For `COc1cc(Nc2c(C#N)cnc3cc(OCCCN4CCN(C)CC4)c(OC)cc23)c(Cl)cc1Cl` [Bosutinib], the “activity during period 15” value was -11.7.
